# In all, about 310,000 compounds went through this assay and about 14,000 (4.5%) showed an effect of 50% or more. Effects have a minus sign here. The list comes from a sample in which strong results are over-represented; it also holds similar structures and randomly drawn compounds.
# Biological target: human ether-à-go-go-related gene (hERG) potassium channel (human, UniProt Q12809)
# Test: primary screen, population patch clamp on CHO cells stably expressing hERG; higher = less effect of the substance
# 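Note: peak tail current of the secondary pulse compared with the same well before compound.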
# Sequence of human ether-à-go-go-related gene (hERG) potassium channel (Q12809 whole entry, looked up): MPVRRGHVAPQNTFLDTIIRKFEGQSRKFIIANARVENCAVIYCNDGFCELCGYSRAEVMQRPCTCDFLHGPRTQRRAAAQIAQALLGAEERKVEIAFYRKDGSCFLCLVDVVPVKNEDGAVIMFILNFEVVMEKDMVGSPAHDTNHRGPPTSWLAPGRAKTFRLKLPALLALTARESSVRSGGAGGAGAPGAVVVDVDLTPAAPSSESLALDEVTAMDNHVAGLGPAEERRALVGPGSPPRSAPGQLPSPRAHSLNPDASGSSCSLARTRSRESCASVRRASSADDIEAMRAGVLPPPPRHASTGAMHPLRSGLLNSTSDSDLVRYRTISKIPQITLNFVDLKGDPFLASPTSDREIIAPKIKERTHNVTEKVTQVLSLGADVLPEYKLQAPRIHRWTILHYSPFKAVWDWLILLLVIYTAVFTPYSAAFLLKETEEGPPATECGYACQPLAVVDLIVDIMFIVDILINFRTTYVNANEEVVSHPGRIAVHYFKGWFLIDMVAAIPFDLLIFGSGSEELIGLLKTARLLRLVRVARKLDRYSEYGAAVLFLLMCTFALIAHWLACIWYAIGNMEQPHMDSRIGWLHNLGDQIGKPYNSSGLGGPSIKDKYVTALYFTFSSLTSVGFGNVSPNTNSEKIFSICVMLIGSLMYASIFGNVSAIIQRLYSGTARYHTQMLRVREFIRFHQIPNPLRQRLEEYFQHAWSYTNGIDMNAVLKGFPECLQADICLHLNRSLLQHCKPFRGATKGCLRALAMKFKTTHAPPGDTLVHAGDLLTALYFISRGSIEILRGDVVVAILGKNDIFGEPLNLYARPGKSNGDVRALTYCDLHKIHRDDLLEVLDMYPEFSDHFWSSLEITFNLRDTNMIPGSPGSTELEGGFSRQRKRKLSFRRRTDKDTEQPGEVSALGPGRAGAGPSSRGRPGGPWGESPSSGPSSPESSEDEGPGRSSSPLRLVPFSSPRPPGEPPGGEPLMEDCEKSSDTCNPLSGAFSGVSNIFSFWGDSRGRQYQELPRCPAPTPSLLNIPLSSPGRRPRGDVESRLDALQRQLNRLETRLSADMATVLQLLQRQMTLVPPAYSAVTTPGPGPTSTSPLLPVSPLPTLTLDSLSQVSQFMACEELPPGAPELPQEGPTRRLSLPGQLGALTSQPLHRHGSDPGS
row,SMILES,"hERG current change (%, negative = inhibition) at 10uM"
1,COc1ccc(OC)c(S(=O)(=O)N2CCC(C(=O)N3CCCC3)CC2)c1,7.71%
2,CN1CCN(c2c(N)c(=O)oc3ccccc23)CC1,-45.2%
3,CC(=O)NCCC(Cc1ccccc1)c1ccco1 (stereo not shown),5.91%
4,O=C(C(=O)N1CCOCC1)c1c[nH]c2ccccc12,18.3%
5,CNC(=O)c1c(NC(=O)c2ccc(N3C(=O)CCC3=O)cc2)sc2c1CCCC2,-13.3%
6,Cn1c(=O)[nH]c(=O)c2c1nc(Br)n2Cc1cccc(Br)c1,15.1%
7,Cc1nc2ncnn2c(C)c1CCC(=O)Oc1ccccc1,-5.02%
8,O=C(C1CC1)N1CCc2cc(Br)cc(S(=O)(=O)NCc3ccc4c(c3)OCO4)c21,-64.8%
9,O=C(NCc1ccccc1)C(=O)NCC1OCCN1C(=O)c1cccs1 (stereo not shown),-65.3%
10,CCC1(OC(=O)CN)C(=O)OCc2c1cc1n(c2=O)Cc2cc3ccccc3nc2-1.Cl (stereo not shown),8.16%
11,Cc1ccc(-n2c(SCCN)nnc2-c2cccc(C)c2)cc1.O=C(O)C(=O)O,-38%
12,COc1ccc(S(=O)(=O)NCC2CCCO2)cc1NC(=O)c1ccc(Cl)cc1 (stereo not shown),-54%
13,CCOC(=O)C1(CCOc2ccccc2)CCN(Cc2cccc3nonc23)CC1,-28.6%
14,O=C(CNC(=S)N(CCCN1CCOCC1)Cc1cccs1)N1CCCC1,3.09%
15,Cc1nn(Cc2ccc(Cl)cc2)c(C)c1NC(=O)c1c(-c2ccccc2)noc1C,-65.1%
16,Cc1ccc2c(c1)C1CN(C)CCC1N2C(=O)COc1ccccc1F (stereo not shown),-4.18%
17,COc1ccc(CC(=O)Nc2nc3ccccc3s2)cc1S(=O)(=O)N1CCOCC1,-65.9%
18,Cc1nnc(NC(=O)CN2CCN(Cc3c(Cl)cccc3Cl)CC2)s1,9.97%
19,CCN(CC)CCN(C(=O)c1ccc(S(=O)(=O)N2CCCCC2)cc1)c1nc2cc3c(cc2s1)OCO3.Cl,-37.6%
20,CCN1CCN(CCOc2ccccc2-c2ccccc2)CC1.O=C(O)C(=O)O,-32.9%

row,SMILES,"hERG current change (%, negative = inhibition) at 10uM"
1,COc1ccc(OC)c2nc(-c3ccc4c(c3)OCO4)ccc12,10.4%
2,Br.O=C(N=c1nc2ccccn2s1)c1ccccc1,14.1%
3,CC(C)CCN1CCN(CCCn2cccn2)CC1CCO (stereo not shown),-6.72%
4,CC(=O)N1N=C(c2cccc([N+](=O)[O-])c2)OC1(C)CC(=O)Nc1ccccc1 (stereo not shown),-12%
5,CCN(CC(=O)Nc1ccc(S(=O)(=O)N2CCOCC2)cc1)Cc1ccccc1,-16.5%
6,Cc1cccc(NC(=O)CN2CCN(CC(=O)Nc3ccc(-c4ccccc4)cc3)CC2)c1C,-17%
7,COc1ccc(/C=C2/C(=O)NC(=S)N(C3CC3)C2=O)cc1CN1C(=O)c2ccccc2C1=O,-8.62%
8,O=C(COC(=O)C1CC2CCCC(C1)C2=O)NC(=O)c1ccc(OC(F)F)cc1 (stereo not shown),23.2%
9,Cc1ccc(N=Nc2c(O)[nH]c(=O)[nH]c2=O)c([N+](=O)[O-])c1,-5.68%
10,S=C(NC1CCCCC1)N1CCc2ccccc2C1,-5.33%
11,Cc1ccc(S(=O)(=O)N2CCC(C(=O)OCC(=O)NCCc3ccccc3)CC2)cc1C,-8.07%
12,COc1ccc(C(CCNCc2ccccc2)c2ccc(F)cc2)cc1 (stereo not shown),-66.7%
13,CSCC(=O)N1CCCC(N2CCN(c3cccc(C(F)(F)F)c3)CC2)C1 (stereo not shown),-48.1%
14,Cc1ccc(C(=O)c2nc(C(=O)NCCO)nc3ccccc23)cc1,25.8%
15,CCOc1ccc(N2CC(C(=O)NCCc3ccc(F)cc3)CC2=O)cc1 (stereo not shown),-65.8%
16,COCCOCC(O)CN1CCN(c2ccc(C)cc2)CC1.O=C(O)C(=O)O (stereo not shown),-11.2%
17,COc1cc(C(=O)OC(C)CN2CCCC2)cc(OC)c1OC.Cl (stereo not shown),-12.2%
18,CC(C)=C(NC(=O)c1ccccc1)C(=O)NCCc1nc2ccccc2[nH]1,9.91%
19,CC(C)C1Oc2ccccc2N(CC(=O)N(C)C2CCCCC2)C1=O (stereo not shown),-10.1%
20,O=C(c1ccco1)N1CCN(C(=O)C2CC(=O)N(c3ccc(Cl)cc3)C2)CC1 (stereo not shown),-75.4%

row,SMILES,"hERG current change (%, negative = inhibition) at 10uM"
1,CCN(CC(=O)NCc1ccc(Cl)cc1)C(=O)CCC(=O)c1ccc(C)cc1,-66.5%
2,N#C/C(=C/c1ccncc1)c1nc2ccccc2s1,2.23%
3,CN(CC(=O)NCCCc1ccccc1)S(=O)(=O)c1ccc(Br)cc1,-7.88%
4,Cc1ccc(C(CC(=O)N2CCNCC2)c2ccccc2)c(O)c1C (stereo not shown),-63.8%
5,CC(O)C(=O)O.Cc1ccc(CN(CC(O)COc2cccc3[nH]cc(C)c23)C(C)(C)C)cc1 (stereo not shown),-60.8%
6,Cc1ccc(C(c2sc3nc(C)nn3c2O)N2CC(C)OC(C)C2)cc1 (stereo not shown),13.3%
7,CCc1nc(SCC(=O)N2CCN(C(=O)c3ccco3)CC2)c2c3c(sc2n1)CCCC3,-46%
8,CCCCOc1ccc(C(=O)NCC(=O)NC2CCN(Cc3ccccc3)CC2)cc1,-25.6%
9,O=[N+]([O-])c1ccc(-c2ccc(/C=N/c3c(-c4ccco4)nc4ccccn34)o2)cc1,8.33%
10,CCOCCc1nnc(NC(=O)c2cccc(F)c2)s1,0.0842%
11,O=C(NCCCc1ccncc1)C1CCC(=O)N(Cc2ccc(Cl)cc2)C1 (stereo not shown),-61.1%
12,Cc1ccc(OCC(=O)N2CCC(N3CCCCCC3)CC2)cc1,-28.3%
13,Cc1sc2ncn(CC(=O)N3CCN(c4ccccn4)CC3)c(=O)c2c1S(=O)(=O)N1CCCCC1,-36.7%
14,COc1ccc2oc(C(=O)OCc3nnc(-c4ccccc4)o3)c(C)c2c1,19.8%
15,COc1cc2c(c3oc(=O)cc(CC(=O)O)c13)CCC(C)(C)O2,-5.45%
16,CCN1CCN(CCCCSc2ccccc2)CC1.O=C(O)C(=O)O,-28.3%
17,CCOc1ccccc1-c1noc(CCC(=O)Nc2cccnc2)n1,9.94%
18,CC(Sc1nc(NC(C)(C)C)nc(N(C)C)n1)C(=O)Nc1ccccc1 (stereo not shown),10.9%
